Laboratory results taken from PubChem BioAssay.
Some of the results follow. The source made the active and inactive calls.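 The calls were made as follows, unless noted: active = mean inhibition above about 50% in the one-dose retest (limit read from the data); inactive = the rest.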

Key:
[1] = molecular target: Sentrin-specific protease 8 (Homo sapiens) (UniProt Q96LD8); assay: human SENP8 peptidase blockers, hit retest – biochemical, luminescence, single concentration, confirmation (AID 488912;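 active = mean inhibition across replicates above about 50%, limit read from the data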); settings: Recombinant SENP8, Z-RLRGG-aminoluciferin luminescence, 60 min; at 12.5 µM; hits give high values
Chain of Sentrin-specific protease 8 (Homo sapiens) (Q96LD8 whole entry, looked up, the tested form may be a part): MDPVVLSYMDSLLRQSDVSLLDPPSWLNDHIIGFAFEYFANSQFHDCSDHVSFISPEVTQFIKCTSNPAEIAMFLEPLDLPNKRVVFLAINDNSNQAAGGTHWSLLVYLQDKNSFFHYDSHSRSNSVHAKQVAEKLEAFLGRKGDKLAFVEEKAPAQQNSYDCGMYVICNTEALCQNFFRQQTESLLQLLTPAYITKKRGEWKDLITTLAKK

[2] = molecular target: Sentrin-specific protease 6 (Homo sapiens) (UniProt Q9GZR1); assay: inhibition of human SENP6 catalytic domain – biochemical, luminescence, single concentration, confirmation (AID 488915); settings: recombinant SENP6, Z-RLRGG-aminoluciferin luminescence; at 12.5 µM; hits give high values
Chain of Sentrin-specific protease 6 (Homo sapiens) (Q9GZR1 628-1112 limits assumed): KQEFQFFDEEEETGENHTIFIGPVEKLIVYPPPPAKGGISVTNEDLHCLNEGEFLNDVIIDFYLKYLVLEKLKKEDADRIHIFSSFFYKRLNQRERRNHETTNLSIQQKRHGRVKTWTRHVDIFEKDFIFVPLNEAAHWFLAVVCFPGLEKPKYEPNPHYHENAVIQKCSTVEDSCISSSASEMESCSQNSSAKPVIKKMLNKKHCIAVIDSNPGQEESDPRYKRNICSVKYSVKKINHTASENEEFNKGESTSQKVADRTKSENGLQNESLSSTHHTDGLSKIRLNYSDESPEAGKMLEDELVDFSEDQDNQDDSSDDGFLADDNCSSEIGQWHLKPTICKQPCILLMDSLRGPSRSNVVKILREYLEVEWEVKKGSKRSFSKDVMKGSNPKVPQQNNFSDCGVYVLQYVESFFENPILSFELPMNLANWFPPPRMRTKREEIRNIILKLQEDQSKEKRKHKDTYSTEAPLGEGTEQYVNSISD

[3] = molecular target: Sentrin-specific protease 7 (Homo sapiens) (UniProt Q9BQF6); assay: human SENP7 peptidase blockers, hit retest – biochemical, luminescence, single concentration, confirmation (AID 488917); settings: recombinant SENP7, Z-RLRGG-aminoluciferin luminescence, 40 min; at 12.5 µM; hits give high values
Chain of Sentrin-specific protease 7 (Homo sapiens) (Q9BQF6 706-1050 limits assumed): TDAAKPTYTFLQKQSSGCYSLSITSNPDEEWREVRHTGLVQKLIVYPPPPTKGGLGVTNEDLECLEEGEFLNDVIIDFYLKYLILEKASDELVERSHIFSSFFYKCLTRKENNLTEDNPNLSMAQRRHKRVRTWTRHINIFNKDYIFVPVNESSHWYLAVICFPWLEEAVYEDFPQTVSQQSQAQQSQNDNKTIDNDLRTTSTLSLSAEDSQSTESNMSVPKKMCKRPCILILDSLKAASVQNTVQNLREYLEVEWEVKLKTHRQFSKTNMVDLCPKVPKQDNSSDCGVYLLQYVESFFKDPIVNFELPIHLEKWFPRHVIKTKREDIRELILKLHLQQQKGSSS

Caspase-3 (Homo sapiens) = Caspase-3 (Homo sapiens) (UniProt P42574); assay: human caspase-3 activity blockade, out-of-family – biochemical, single concentration, selectivity assay for SENP inhibitor project, confirmation (AID 488918;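 active = mean inhibition above about 50%, limit read from the data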;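 also: plate controls were enzyme with DMSO for no effect and wells without caspase-3 for full effect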); settings: purified caspase-3, Z-DEVD-aminoluciferin luminescence, 60 min; at 12.5 µM; hits give high values
Chain of Caspase-3 (Homo sapiens) (P42574 28-227 limits assumed): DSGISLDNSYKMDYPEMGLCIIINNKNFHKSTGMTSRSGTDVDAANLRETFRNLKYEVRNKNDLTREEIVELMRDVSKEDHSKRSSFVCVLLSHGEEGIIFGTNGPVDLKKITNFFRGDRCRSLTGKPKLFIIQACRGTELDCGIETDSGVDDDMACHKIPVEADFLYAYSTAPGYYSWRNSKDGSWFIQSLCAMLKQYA

[4] = Ultra-Glo luciferase signal interference – biochemical, single concentration, SENP8 reaction pre-completed, artefact control for SENP inhibitor project, confirmation (AID 488919;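 active = mean inhibition above about 50% when retested at one dose, limit read from the data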;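 also: plate controls were DMSO wells with completed reaction for no effect and substrate without enzyme for full effect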); settings: Pre-incubated SENP8/Z-RLRGG-aminoluciferin, luciferase luminescence interference; at 12.5 µM; hits give high values

Measured: inhibition

c1ccc(-c2cc(-c3ccccc3)[nH]n2)cc1
active: [1] 69.7% | [2] 64.5% | [3] 85.8% | [4] 71.4%
inactive: Caspase-3 (Homo sapiens) 38%

O=C(c1ccc(CSc2ccccc2)cc1)N1CCCCCC1
active: [1] 57.5% | [2] 57% | [3] 80% | Caspase-3 (Homo sapiens) 54.3% | [4] 65.5%

Nc1ccc(-c2nnc(-c3ccc(-c4ccccc4)cc3)o2)cc1
inactive: [1] 11.8% | [2] 10.8% | [3] 32.4% | Caspase-3 (Homo sapiens) 6.5% | [4] -0.8%

O=C(Nc1ccccc1Cl)Nc1cccc2cccnc12
active: [3] 75.2%
inactive: [1] 35.6% | [2] 37.2% | Caspase-3 (Homo sapiens) 25.9% | [4] 32.6%

O=C(/C=C/c1ccco1)Nc1ccc(Oc2ccccc2)cc1
active: [1] 51% | [2] 64.2% | [3] 89.4%
inactive: Caspase-3 (Homo sapiens) 40.7% | [4] 38.3%

c1ccc(CN=C2Nc3ccccc3CS2)nc1
active: [3] 74.7% | Caspase-3 (Homo sapiens) 76.5% | [4] 57.5%
inactive: [1] 48.6% | [2] 41.9%

O=C(Nc1cccnc1Cl)c1cc(-c2ccccc2O)on1
inactive: [1] 8.6% | [2] 17.8% | [3] 16.2% | Caspase-3 (Homo sapiens) 8% | [4] 1.6%

Oc1ccc(N=Nc2nccs2)c(O)c1
active: [1] 82.3% | [2] 80.3% | [3] 93.9% | Caspase-3 (Homo sapiens) 90.8% | [4] 82.8%

O=C(Nc1ccccc1C(=O)Nc1ccncc1)c1ccc([N+](=O)[O-])cc1
inactive: [1] 47.2% | [4] 10.6%
active: [2] 57.2% | [3] 85.4% | Caspase-3 (Homo sapiens) 65.1%
